High-throughput results as filed in PubChem.
ELG1 repair inh: inhibitors of ELG1-dependent DNA repair in HEK293T cells | AID 504467 | actives 2.3% (n = 330,000) | HEK293T ELG1-luciferase reporter, luminescence, 16 h; DNA damage induced by 5-fluorouridine | Potency, µM (series often up to 46.1 µM), without a hit: at the top dose activity change, negative = inhibition, usual class: inhibitors; note: % is set by controls: 0 for no effect and ±100 for the full control effect; nearly all actives have a fitted effect of over 55% in size
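Quantitative HTS, concentration-response format. 2,000 cells/well co-treated with 5-fluorouridine and compound, 16 hr in 5% CO2 at 37 °C; ONE-Glo luminescence read after 30 min.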
NPC1 promoter act: activates the NPC1 promoter; Huh7 NPC1 promoter luciferase reporter, 24 h; Potency, µM (series often up to 9.22 µM), inactives show at the top dose activation, actives largely listed as activators; actives 2.4% (n = 320,000); AID 485313; note: % of control where 0% means no effect; nearly all actives have a fitted effect of over 60% in size
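Huh7 cells stably carrying NPC1 promoter–luciferase, plated in Opti-MEM with 10% FBS for 2 h, were exposed to compound in DMSO for 24 h at 37 °C; luciferase reagent was added for 10 min and luminescence read.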
FLuc modulator: inhibits or activates purified firefly luciferase, miR-21 counter-screen; actives 6.9% (n = 360,000); Potency, µM (titrated, usually from 57.5 µM), for inactives: top-dose activity change, negative = inhibition, hits mostly inhibitors; P08659; purified FLuc, Km substrates, luminescence inhibition;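 note: plate controls were vehicle for no effect and reference inhibitor for full effect; nearly all actives have a fitted effect of over 55% in size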
Target sequence (P08659 whole entry, looked up): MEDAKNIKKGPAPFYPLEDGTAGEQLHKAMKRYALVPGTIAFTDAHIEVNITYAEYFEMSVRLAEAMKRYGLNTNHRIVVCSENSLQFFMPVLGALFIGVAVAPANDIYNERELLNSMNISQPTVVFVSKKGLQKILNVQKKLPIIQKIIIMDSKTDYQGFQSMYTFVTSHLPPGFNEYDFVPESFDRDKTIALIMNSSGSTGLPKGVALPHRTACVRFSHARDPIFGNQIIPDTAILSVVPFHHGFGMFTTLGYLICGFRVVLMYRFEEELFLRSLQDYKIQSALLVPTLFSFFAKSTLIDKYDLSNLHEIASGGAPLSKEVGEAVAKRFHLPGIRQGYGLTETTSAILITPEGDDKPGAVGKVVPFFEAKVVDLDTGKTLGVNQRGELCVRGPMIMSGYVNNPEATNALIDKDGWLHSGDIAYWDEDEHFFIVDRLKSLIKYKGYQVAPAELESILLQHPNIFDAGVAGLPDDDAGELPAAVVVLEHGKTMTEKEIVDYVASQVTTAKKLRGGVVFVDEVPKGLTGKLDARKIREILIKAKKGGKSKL
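Purified P. pyralis luciferase (10nM final) with 10uM D-luciferin and 10uM ATP (Km levels) in 50mM Tris acetate pH 7.5, 10mM Mg acetate, 0.01% Tween-20, 0.05% BSA; qHTS 6-point titration, ~60 µM downward; luminescence read.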
Rab9 prom act: Rab9 promoter activation | Huh7 Rab9 promoter-luciferase reporter, luminescence, 24 h | Potency, µM (series often up to 9.22 µM), for the others: top-dose activation, negative = inhibition, hits mostly activators | actives 2.8% (n = 320,000); note: % of control where 0% means no effect; nearly all actives have a fitted effect of over 60% in size
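Using Huh7 cells stably transfected with Rab9 promoter–luciferase, compounds were incubated 24 h at 37 °C, 5% CO2; luciferase luminescence was read 10 min after reagent addition.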
SMN2 splice enh: enhancers of SMN2 splice variant expression | HEK293 SMN2-luciferase splicing reporter, luminescence, 30-36 h | AID 1458 | Potency, µM (titrated, usually from 46.1 µM), without a hit: top-dose activity change, positive = activation, usual class: activators | actives 2.8% (n = 210,000); note: % of control where 0% means no effect; nearly all actives have a fitted effect of over 55% in size
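HEK293 cells carry an SMN2 […]–luciferase reporter in which exon 7 inclusion puts luciferase in frame. Cells were plated 10-12 h before compound addition, then incubated 30-36 h at 37C. ONE-Glo luminescence was read; sodium butyrate at 4.5 mM final served as control.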
ELG1 genotox: genotoxicity induction in ELG1-luciferase HEK293T cells; HEK293T ELG1-luciferase reporter, luminescence, 16 h; Potency, µM (series often up to 46 µM), inactives show at the top dose activity change, positive = activation, usual class: activators; actives 1.3% (n = 330,000); AID 504466; note: % of control where 0% means no effect; nearly all actives have a fitted effect of over 60% in size
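Quantitative HTS format in 1536-well plates. HEK293T ELG1-luciferase reporter cells receive test compound and are incubated 16 hr at 37 °C, 5% CO2; ONE-Glo added, 30 min room temperature, then luminescence read.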
The depositor's hits bear a star; ? = inconclusive; . = not tested or not shown; [ ] = remark or other dose. Sampled rows, rich in hits. Any-hit rate of the full collection: about 9.2%. Calls come from the whole dose curve; as a rule, active = well fitted curve in the direction sought with a large enough effect; inconclusive = small, poorly fitted or top-dose-only effect, or another doubt; inactive = no such curve, though single readings can be large; an effect the other way counts as inactive or inconclusive. Potency is the fitted concentration of half-maximal effect.

SMILES	ELG1 repair inh	NPC1 promoter act	FLuc modulator	Rab9 prom act	SMN2 splice enh	ELG1 genotox
CSc1nsc(SC)c1C(=O)Nc1ccc(C(C)(C)C)cc1	18µM*	16%	11µM*	13%	.	0%
COc1ccccc1-c1nc(COc2ccc(Cl)cc2Cl)no1	?	3.5µM*	8.5µM*	4µM*	.	?
COC(=O)CNC(=O)COC(=O)/C=C/c1ccc(F)cc1	7%	-3%	3%	-3%	7%	-3%
COc1ccc(NC(=S)NC(NC(=O)c2cccc(Cl)c2)C(Cl)(Cl)Cl)c([N+](=O)[O-])c1 (stereo not given)	16µM*	0%	-1%	9%	-97%	-5%
CCN1CCC(N(Cc2cccc(OC)c2)C(=O)Nc2cccc(C(F)(F)F)c2)CC1	.	.	-1%	.	.	.
COc1cc(C(=S)N2CCCC2)ccc1OS(=O)(=O)c1ccc(NC(C)=O)cc1	?	-3%	5%	-2%	-68%	-18%
CCCc1noc(-c2cccc([N+](=O)[O-])c2)n1	0%	-3%	-8%	-4%	-5%	1%
COc1ccc(-c2nnc(SCC(=O)/C(C#N)=C(\C)N)o2)cc1	?	0.71µM*	0.95µM*	26%	4.5µM*	1µM*
O=C(NCC1CCCO1)c1cn(-c2ccccc2)nc1-c1ccccc1 (stereo not given)	-8%	14%	6.7µM*	3%	.	-2%
COC(=O)/C(C#N)=C/c1c(Oc2cccc(C)c2C)nc2ccccn2c1=O	-4%	2%	1%	0%	.	0%
CC1(C)Cc2c(cnn2-c2ccc(F)cc2)C(NC(=O)CCN2CCCC2=O)C1 (stereo not given)	?	24%	?	23%	.	15%
CC1(C)Cc2c(c(N3CCOCC3)nc3sc(-c4ccc(C(=O)O)o4)c(N)c23)CO1	2.6µM*	1%	-1%	-7%	8%	-6%
CCc1nc2nc(C)cc(Nc3ccc(OC)cc3)n2n1	.	.	-4%	.	-1%	.
Cc1ccc(/C=N/NC(=O)c2cc(C3CC3)nc3ccccc23)o1	?	-17%	-1%	-24%	-21%	7%
CC1=NN(c2ccccc2)C(=O)C1C=Nc1ccc(N(C)C)cc1 (stereo not given)	6.5µM*	11%	?	-3%	.	1%
CS(=O)(=O)N(Cc1ccccc1)c1ccc(C(=O)Nc2cccc(Cl)c2)cc1	.	.	-9%	.	-11%	.
CCCCc1nc2cc(C(=O)N3CCCC(OCCC)C3)ccc2o1 (stereo not given)	?	?	17µM*	?	.	?
Cc1ccc(N2CCC(N3CCN(C)C(CCO)C3)CC2)cc1 (stereo not given)	10%	0%	2%	4%	.	1%
S=c1[nH]ncn1/N=C/c1ccc(N2CCOCC2)cc1	?	4µM*	7.6µM*	4.5µM*	13µM*	16µM*
COc1ccc(Br)cc1-c1noc(-c2ccccc2F)n1	0%	?	3%	17%	6%	13%
CNC(=O)CSc1nnc(SCCC(=O)O)s1	23%	-3%	4%	1%	-7%	2%
COc1ccc(-c2cc(C(=O)O)c3sc(N4CCCCC4)nc3n2)cc1OC	5%	1%	4.8µM*	10%	4%[1.84 µM]	1%
CCc1cc(=O)oc2cc(OCc3ccc(C(=O)O)o3)ccc12	?	?	27µM*	?	.	17%
CCC(CC)NC(=O)c1cccc(NC(=O)C(C)C)c1	6%	-1%	0%	-1%	?	-1%
O=C(C1CCN(S(=O)(=O)c2ccccc2F)CC1)N1CCc2ccccc21	?	-2%	-2%	-3%	.	-5%
COc1cc(Cl)ccc1OCc1cc(C(=O)NC(C)Cc2cccnc2)no1 (stereo not given)	?	?	8.5µM*	?	.	5%
